The source of these data is PubChem BioAssay.

Each structure is given as a SMILES string. Records with an inconclusive call do not appear. Calls of active or inactive are those of the source.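 The calls were made as follows, unless noted: active = GFP response, as percent of the DMSO control, above the screen-wide mean plus 3 SD, about 139; inconclusive = no response measured because the compound's own fluorescence interfered; inactive = the rest.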

Test [1] can be described thus: rapamycin-like changes in RPL19A-GFP expression – cell-based, S. cerevisiae, multiplex flow cytometry, primary screen (AID 1862; in the data active = percent of DMSO control GFP below about 86%;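 also: lower values mimic rapamycin by blocking the RPL19A rise seen in DMSO cells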). Particulars: S. cerevisiae RPL19A-GFP strain, flow cytometry fluorescence, 3 h; at 10 µM; stronger effect = lower value.
Test [2] can be described thus: TOR pathway GLN3 branch reporter MEP2-GFP changes – S. cerevisiae, multiplex flow cytometry, primary screen (AID 1867).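 Also: median GFP channel fluorescence of barcode-gated MEP2-GFP cells measured by flow cytometry.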 Particulars: S. cerevisiae MEP2-GFP strain, 3 h, at 10 µM, stronger effect = higher value, 100% means same as DMSO wells.
Test [3] is described as follows: TOR pathway RTG branch CIT2 reporter changes – S. cerevisiae, GFP fusion, multiplex flow cytometry, primary screen (AID 1870;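 active = percent response above a set limit, the screen-wide mean plus 3 SD, cut at about 130% in these data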;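 also: barcoded CIT2-GFP strain pooled with four other GFP strains with rapamycin as positive control; median GFP fluorescence per well over plate mean of DMSO wells so 100% = DMSO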). Particulars: S. cerevisiae CIT2-GFP expression, 3 h, at 10 µM, stronger effect = higher value. (Flow cytometry measures light scatter and fluorescence of single cells or particles in a stream.)
Test [4] is described as follows: TOR pathway LAP4-GFP level changes – S. cerevisiae, multiplex flow cytometry, primary screen (AID 1873;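 active = GFP signal, as percent of the solvent control, above the screen mean plus 3 SD, about 149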). Particulars: S. cerevisiae LAP4-GFP expression, 3 h, at 10 µM, stronger effect = higher value.
The nature of test [5]: yeast AGP1-GFP level changes, GLN3 branch – cell-based, multiplex flow cytometry, S. cerevisiae, primary screen (AID 1887;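 active = GFP signal above the screen-wide mean plus 3 SD, that is over about 124.5% of the solvent control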;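 also: AGP1-GFP fusion strain of S. cerevisiae within a five-strain barcoded multiplex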). Particulars: 3 h, at 10 µM, stronger effect = higher value.
The nature of test [6]: reduced mouse 2C T cell binding to pMHC/ICAM-1 vesicles – MLPCN validation set, flow cytometry, LFA-1/ICAM-1 modulator project, pilot screen (AID 2523;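 active = response below a set limit, under 55% cells CD8-positive and vesicle-bound, and CD8 cells' 90th-percentile brightness under 279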;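 as to vesicle binding response: mean PE anti-B7-1 fluorescence of CD8+ cells relative to row control; 100% = QL9-loaded vesicles with DMSO vehicle in the same plate row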). Particulars: 2C mouse CD8+ T cells, at 7 µM, stronger effect = lower value; double positive events: measured here: CD8+/vesicle+ event percentage.
Test [7] has as its target Integrin beta-1 (Homo sapiens) + Integrin alpha-4 (Homo sapiens) (UniProt P13612+P05556). As to the kind of experiment: alpha4beta1 integrin LIBS antibody binding reduction – U937 cells, HUTS-21 mAb, flow cytometry, validation set, VLA-4 allosteric modulator project, pilot screen (AID 2674;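 active = inhibition above 50%, about 3 SD of the validation set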;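 also: antibody binding induced by the VLA-4 ligand LDV present at three times its Kd; 0% = LDV ligand with antibody and no compound and 100% = antibody without LDV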). Particulars: HUTS-21 LIBS mAb binding, at 6.7 µM, stronger effect = higher value, binding induced by LDV ligand.

Test [8] can be described thus: calorie-restriction mimetic ROS inhibitors, yeast – validation compound set, pilot screen (AID 2706;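 active = superoxide response below 65% of plate, a cut near 3 SD across the whole screen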;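 also: yeast exposed to compound for one week at 30 degrees C before staining; 100% = mean of all compound wells on the same plate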). Particulars: S. cerevisiae aging, superoxide DHE fluorescence; at 10 µM, stronger effect = lower value.
Test [9] deals with Beta-adrenergic receptor kinase 1 (Homo sapiens) (UniProt P25098). The experiment in a line: GRK2 binders displacing RNA aptamer, biochemical, validation, human GRK2, bead flow cytometry (AID 488806;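 active = aptamer binding inhibition above 30%, about 3 SD of noise from non-fluorescent compounds; inactive = inhibition at or below 30%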). Particulars: bead-bound GRK2, FAM-aptamer displacement, at 10 µM, stronger effect = higher value.
The target of test [10] is AP-2 complex subunit beta (Homo sapiens) (UniProt P63010). The experiment in a line: beta-arrestin/AP2 interaction blockers – biochemical, validation set, GST-AP2 beads, flow cytometry, pilot screen (AID 504541;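 active = inhibition above 54%, about 3 SD of non-fluorescent compounds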;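 also: AP2 carries R879A mutation and is captured from E. coli lysate; bead-bound FITC arrestin peptide fluorescence measuring arrestin peptide binding to AP2; 0% = DMSO wells and 100% = excess unlabeled arrestin peptide control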). Particulars: FITC arrestin peptide, at 10 µM, stronger effect = higher value, AP2 beta2 appendage fragment, R879A mutant.
Test [11] can be described thus: cytosolic pH regulators acting via V-ATPase – S. cerevisiae, pHLuorin, HTS validation (AID 504600; in the data active = response above about 15%;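 also: plate controls were DMSO for no effect and reference compound for full effect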). Particulars: V-ATPase proton transport, at 10 µM, stronger effect = higher value.
The subject of test [12] is anti-desmoglein-3 scFv antibody binding to human DSG3. As to the kind of experiment: blockers of pathogenic pemphigus antibody–desmoglein-3 binding – biochemical, validation compound set, bead-based, flow cytometry, pilot screen (AID 588368;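 active = binding below the plate cutoff, the plate median minus 3 SD, with a reading above zero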;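 also: signal is the median channel fluorescence of bead-bound GFP antibody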). Particulars: Protein G beads, DSG3-Fc, scFv-GFP binding, at 10 µM, stronger effect = lower value.
Test [13] in a line: Nile Red efflux blockade in pump-expressing yeast – validation compound set, multiplex, phenotypic, pilot screen (AID 588506;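 active = efflux inhibition above 0.42, the validation set average plus 4 SD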;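 also: Nile Red retained in cells so higher fluorescence means more efflux inhibition; 0 = negative control wells and 1 = enniatin B 25 µM full block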). Particulars: S. cerevisiae pump-expressing triplex, Nile Red efflux flow cytometry; at 10 µM; stronger effect = higher value; the pumps come from Candida albicans.
Test [14] addresses ATP-binding cassette sub-family B member 6 (Homo sapiens) (UniProt Q9NP58). The experiment in a line: blockers of ABCB6-driven porphyrin uptake – K562-ABCB6 cells, flow cytometry, validation set, pilot screen (AID 588550;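 active = inhibition above the screen-wide mean plus 3 SD, about 51%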;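 also: 0% = DMSO wells and 100% = benzethonium chloride 70 µM positive control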). Particulars: K562-ABCB6 porphyrin accumulation, 1 h, at 10 µM, stronger effect = higher value.
The nature of test [15]: AML differentiation inducers, ER-HoxA9 marrow cells – cell-based, GFP/MAC1 double positive, flow cytometry, validation set, primary screen (AID 588685;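 active = differentiation response of at least 50%, scaled between solvent and reference control, from cells with both markers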;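 also: compound exposure lasts four days before antibody staining and flow analysis; 0% = DMSO wells and 100% = 5 µM fulvestrant positive control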). Particulars: stronger effect = higher value, normalized: vehicle 0, fulvestrant 100.

AP-2 complex subunit beta (Homo sapiens), sequence (P63010 whole entry, looked up, the tested form may be a part, one chain of several): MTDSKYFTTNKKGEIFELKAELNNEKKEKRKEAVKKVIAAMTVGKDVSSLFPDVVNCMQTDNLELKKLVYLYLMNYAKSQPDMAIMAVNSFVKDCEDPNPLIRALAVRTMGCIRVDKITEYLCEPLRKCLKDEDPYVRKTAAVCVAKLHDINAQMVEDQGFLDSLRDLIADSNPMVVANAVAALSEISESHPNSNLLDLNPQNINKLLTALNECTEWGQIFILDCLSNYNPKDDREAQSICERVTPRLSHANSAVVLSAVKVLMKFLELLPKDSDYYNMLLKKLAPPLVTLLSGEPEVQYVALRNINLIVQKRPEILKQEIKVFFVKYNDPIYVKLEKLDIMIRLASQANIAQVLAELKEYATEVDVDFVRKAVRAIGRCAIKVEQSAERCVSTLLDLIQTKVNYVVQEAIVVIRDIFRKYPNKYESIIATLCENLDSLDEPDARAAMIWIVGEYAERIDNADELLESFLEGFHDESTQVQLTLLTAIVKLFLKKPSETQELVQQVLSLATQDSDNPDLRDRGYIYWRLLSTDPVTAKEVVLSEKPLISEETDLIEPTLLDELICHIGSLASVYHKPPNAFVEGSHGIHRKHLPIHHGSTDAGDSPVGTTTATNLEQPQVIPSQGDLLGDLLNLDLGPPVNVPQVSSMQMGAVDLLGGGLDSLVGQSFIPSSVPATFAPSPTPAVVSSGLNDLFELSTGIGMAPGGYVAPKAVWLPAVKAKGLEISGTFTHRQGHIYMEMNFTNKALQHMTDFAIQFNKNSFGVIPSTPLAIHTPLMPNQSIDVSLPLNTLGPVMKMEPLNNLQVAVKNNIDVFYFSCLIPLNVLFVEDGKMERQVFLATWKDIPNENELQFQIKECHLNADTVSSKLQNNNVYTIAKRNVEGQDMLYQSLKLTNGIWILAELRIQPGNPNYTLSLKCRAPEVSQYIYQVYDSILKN
Integrin beta-1 (Homo sapiens) + Integrin alpha-4 (Homo sapiens), sequence (P05556 whole entry, looked up): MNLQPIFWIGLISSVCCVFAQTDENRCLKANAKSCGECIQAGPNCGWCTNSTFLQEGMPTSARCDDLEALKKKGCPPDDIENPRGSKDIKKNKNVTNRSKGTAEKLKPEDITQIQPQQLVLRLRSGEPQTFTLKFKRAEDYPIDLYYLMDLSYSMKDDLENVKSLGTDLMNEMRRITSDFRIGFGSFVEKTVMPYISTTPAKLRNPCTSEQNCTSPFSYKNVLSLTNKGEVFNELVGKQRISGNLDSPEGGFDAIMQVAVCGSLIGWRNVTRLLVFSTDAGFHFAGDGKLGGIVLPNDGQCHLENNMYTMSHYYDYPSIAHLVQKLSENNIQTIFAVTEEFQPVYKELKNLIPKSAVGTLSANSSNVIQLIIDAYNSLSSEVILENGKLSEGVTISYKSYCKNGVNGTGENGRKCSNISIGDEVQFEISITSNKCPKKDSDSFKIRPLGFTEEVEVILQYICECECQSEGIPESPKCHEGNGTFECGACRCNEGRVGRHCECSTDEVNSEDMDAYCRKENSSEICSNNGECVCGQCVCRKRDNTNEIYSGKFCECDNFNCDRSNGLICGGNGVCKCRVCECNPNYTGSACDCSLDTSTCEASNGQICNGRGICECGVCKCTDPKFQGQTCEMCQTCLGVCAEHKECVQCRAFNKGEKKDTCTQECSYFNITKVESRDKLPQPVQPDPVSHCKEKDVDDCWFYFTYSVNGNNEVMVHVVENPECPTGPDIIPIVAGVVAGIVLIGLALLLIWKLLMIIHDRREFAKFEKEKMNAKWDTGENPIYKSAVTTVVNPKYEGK
Integrin beta-1 (Homo sapiens) + Integrin alpha-4 (Homo sapiens), sequence (P13612 whole entry, looked up): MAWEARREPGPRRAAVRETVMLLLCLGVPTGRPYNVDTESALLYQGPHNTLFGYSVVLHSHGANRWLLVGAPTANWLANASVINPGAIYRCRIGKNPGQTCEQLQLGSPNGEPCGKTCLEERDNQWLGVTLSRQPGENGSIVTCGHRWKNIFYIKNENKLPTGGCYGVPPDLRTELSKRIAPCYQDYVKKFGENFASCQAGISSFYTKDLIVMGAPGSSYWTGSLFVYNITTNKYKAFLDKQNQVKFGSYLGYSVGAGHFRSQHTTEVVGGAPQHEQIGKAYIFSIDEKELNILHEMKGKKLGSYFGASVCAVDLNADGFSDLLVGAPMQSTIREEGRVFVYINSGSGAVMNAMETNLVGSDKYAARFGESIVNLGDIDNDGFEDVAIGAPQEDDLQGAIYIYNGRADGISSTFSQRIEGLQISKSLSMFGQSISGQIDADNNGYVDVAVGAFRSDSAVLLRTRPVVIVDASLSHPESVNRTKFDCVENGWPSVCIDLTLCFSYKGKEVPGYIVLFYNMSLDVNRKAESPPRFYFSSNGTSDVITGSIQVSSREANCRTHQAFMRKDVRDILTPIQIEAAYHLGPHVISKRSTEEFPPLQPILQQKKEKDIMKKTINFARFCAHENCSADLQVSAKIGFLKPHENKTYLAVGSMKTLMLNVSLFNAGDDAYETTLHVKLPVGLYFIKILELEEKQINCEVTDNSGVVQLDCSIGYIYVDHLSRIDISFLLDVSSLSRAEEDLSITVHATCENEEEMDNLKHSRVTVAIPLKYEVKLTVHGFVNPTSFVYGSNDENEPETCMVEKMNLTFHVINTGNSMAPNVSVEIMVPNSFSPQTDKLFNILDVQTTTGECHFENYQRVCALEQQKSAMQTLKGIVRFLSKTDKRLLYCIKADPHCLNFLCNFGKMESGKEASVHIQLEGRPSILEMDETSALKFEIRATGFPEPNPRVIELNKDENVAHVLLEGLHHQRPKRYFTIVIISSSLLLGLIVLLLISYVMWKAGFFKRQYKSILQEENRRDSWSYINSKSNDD
Beta-adrenergic receptor kinase 1 (Homo sapiens), sequence (P25098 whole entry, looked up): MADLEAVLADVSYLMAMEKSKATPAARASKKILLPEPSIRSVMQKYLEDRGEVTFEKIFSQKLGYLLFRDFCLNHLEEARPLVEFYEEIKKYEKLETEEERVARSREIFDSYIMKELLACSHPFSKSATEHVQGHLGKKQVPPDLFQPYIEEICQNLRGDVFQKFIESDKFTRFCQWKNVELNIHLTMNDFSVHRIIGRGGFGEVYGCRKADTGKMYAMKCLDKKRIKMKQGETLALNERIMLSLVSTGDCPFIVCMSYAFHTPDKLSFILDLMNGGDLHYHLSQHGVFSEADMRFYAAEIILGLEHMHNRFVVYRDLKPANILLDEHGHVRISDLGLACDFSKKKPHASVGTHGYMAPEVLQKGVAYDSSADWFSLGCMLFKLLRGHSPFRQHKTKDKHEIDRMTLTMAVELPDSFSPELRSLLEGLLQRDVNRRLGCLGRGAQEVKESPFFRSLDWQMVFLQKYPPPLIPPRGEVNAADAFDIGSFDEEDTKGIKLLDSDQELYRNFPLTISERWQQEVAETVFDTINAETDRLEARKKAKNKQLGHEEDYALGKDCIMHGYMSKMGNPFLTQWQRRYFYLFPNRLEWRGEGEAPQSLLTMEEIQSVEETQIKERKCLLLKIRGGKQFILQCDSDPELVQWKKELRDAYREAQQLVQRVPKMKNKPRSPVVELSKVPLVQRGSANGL
ATP-binding cassette sub-family B member 6 (Homo sapiens), sequence (Q9NP58 whole entry, looked up): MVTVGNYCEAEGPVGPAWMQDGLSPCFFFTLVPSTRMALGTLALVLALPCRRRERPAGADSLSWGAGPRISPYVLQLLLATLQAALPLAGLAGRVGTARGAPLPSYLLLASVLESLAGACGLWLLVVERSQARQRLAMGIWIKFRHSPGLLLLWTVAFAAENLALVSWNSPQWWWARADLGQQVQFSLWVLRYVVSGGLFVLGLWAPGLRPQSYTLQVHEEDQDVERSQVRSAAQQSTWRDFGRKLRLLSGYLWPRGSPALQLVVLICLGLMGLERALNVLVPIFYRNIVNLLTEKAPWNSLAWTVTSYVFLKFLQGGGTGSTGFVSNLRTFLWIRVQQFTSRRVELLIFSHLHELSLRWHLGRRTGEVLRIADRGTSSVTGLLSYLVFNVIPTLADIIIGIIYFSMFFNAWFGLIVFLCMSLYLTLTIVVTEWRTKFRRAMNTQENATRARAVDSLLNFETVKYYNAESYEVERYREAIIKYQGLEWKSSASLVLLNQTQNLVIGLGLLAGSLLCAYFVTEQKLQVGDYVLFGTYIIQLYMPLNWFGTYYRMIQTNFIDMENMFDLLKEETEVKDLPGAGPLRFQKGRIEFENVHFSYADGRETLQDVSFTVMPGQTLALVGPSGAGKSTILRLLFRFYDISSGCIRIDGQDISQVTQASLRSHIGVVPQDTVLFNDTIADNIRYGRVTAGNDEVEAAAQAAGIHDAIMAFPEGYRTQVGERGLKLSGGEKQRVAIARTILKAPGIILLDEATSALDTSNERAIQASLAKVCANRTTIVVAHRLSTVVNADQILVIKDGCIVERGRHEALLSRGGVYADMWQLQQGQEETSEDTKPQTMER

What is called inhibition is the change of the read-out against control, counted positive when it falls. In the case of `CC1=CC2(O)OCCN(CCO)C2=CC1=O` (stereo not given), in test [1], the percent of DMSO control GFP is 103% (inactive). The results for the GFP response vs DMSO in test [2] and in test [4] were 102% (inactive) and 93.3% (inactive), respectively. For the same molecule, the percent response of DMSO control in [3] is 101% (inactive). Besides, the GFP response, % of DMSO in [5] was 97.9% (inactive). This molecule showed a double positive events in [6] of 56.9%. The vesicle binding response in test [6] was 162% (inactive). Also, the inhibition in [7] is -12.4% (inactive); in [10] it was -3.8% (inactive); in [14], 7% (inactive). Besides, the superoxide response (% of plate) in [8] was 103% (inactive). In addition, the aptamer binding inhibition in test [9] is 2% (inactive). Besides, in [11], the response is -1.28% (inactive). Further, the binding (% of control) in test [12] was 102% (inactive). In test [13], the efflux inhibition (fraction of control) was 0.29 (inactive). Besides, in test [15], the differentiation response was 3.03% (inactive).
Turning to `CCOc1ccc(C(=O)/C=C/c2cc(OC)c(OC)c(OC)c2)cc1`, in test [1], the percent of DMSO control GFP is 97.1% (inactive). Moreover, the GFP response vs DMSO in test [2] and in test [4] was 105% (inactive) each time. For the same molecule, in test [3], the percent response of DMSO control was 92% (inactive). Moreover, the GFP response, % of DMSO in test [5] is 89.4% (inactive). Further, the double positive events in [6] came out at 54.7%. For the same molecule, in test [6], the vesicle binding response is 209% (inactive). Moreover, the inhibition in [7] is -0.24% (inactive); in test [10] it was 4.7% (inactive); in test [14], 4% (inactive). In addition, the superoxide response (% of plate) in test [8] is 91.6% (inactive). The aptamer binding inhibition in test [9] was -3% (inactive). For the same molecule, the response in test [11] was 1.41% (inactive). For the same molecule, the binding (% of control) in [12] was 104% (inactive). Moreover, the efflux inhibition (fraction of control) in test [13] is 0.25 (inactive). Moreover, in test [15], the differentiation response is 40.2% (inactive).
For the molecule `CCNC(=S)Nc1ccc(OC(F)(F)F)cc1`, in [1], the percent of DMSO control GFP is 105% (inactive). Besides, the GFP response vs DMSO in test [2] was 107% (inactive); in [4] it was 103% (inactive). Further, the percent response of DMSO control in test [3] was 102% (inactive). In addition, the GFP response, % of DMSO in test [5] is 98.7% (inactive). In addition, the double positive events in test [6] was 60.6%. Besides, the vesicle binding response in test [6] is 166% (inactive). The inhibition in test [7] was -1.17% (inactive); in [10], 43.4% (inactive); in [14] it was -3% (inactive). Further, in test [8], the superoxide response (% of plate) is 93.5% (inactive). Also, the aptamer binding inhibition in [9] was 1% (inactive). For the same molecule, the response in [11] was -22.5% (inactive). In addition, the binding (% of control) in test [12] is 101% (inactive). Also, the efflux inhibition (fraction of control) in test [13] is -0.05 (inactive). Besides, the differentiation response in [15] is 11.1% (inactive).
With `COc1ccc(CNC(=O)C2CCN(C(=O)[C@@H](CC(C)C)NC(=O)OC(C)(C)C)CC2)cc1`, the percent of DMSO control GFP in test [1] is 98.3% (inactive). Besides, the GFP response vs DMSO in test [2] is 90.8% (inactive); in [4], 92.3% (inactive). The percent response of DMSO control in test [3] is 98.8% (inactive). In [5], the GFP response, % of DMSO was 92.7% (inactive). In addition, the double positive events in [6] was 63.6%. The vesicle binding response in [6] was 326% (inactive). The inhibition in test [7] is 14.7% (inactive); in [10], -7.96% (inactive); in test [14] it was 8% (inactive). In addition, the superoxide response (% of plate) in test [8] was 98.6% (inactive). In [9], the aptamer binding inhibition was 1% (inactive). The response in test [11] is -2.19% (inactive). Also, the binding (% of control) in test [12] was 98.7% (inactive). Also, the efflux inhibition (fraction of control) in test [13] is -0.09 (inactive). Also, the differentiation response in test [15] is 3.03% (inactive).
Consider `COc1ccc(OCC(=O)N2c3ccc(C)cc3C3CN(C)CCC32)cc1` (stereo not given), for which the percent of DMSO control GFP in test [1] was 104% (inactive). In addition, the figures for the GFP response vs DMSO in [2] and in [4] were 101% (inactive) and 98.4% (inactive), respectively. Also, the percent response of DMSO control in [3] was 105% (inactive). The GFP response, % of DMSO in test [5] was 96.1% (inactive). The molecule also yielded a double positive events in test [6] of 69.1%. In test [6], the vesicle binding response is 238% (inactive). Further, the inhibition in test [7] was 10% (inactive); in [10], -6.29% (inactive); in test [14] it was 5% (inactive). Moreover, the superoxide response (% of plate) in test [8] was 90.6% (inactive). The aptamer binding inhibition in test [9] is -10% (inactive). Moreover, the response in test [11] is -0.64% (inactive). Further, the binding (% of control) in test [12] was 106% (inactive). For the same molecule, in [13], the efflux inhibition (fraction of control) is 0.33 (inactive). In [15], the differentiation response is 32.1% (inactive).
